Experimental findings from PubChem BioAssay (NCI) are described below.

Compounds without any hit were thinned out: in the full panel of roughly 79,000, 15% have a hit. A number with no mark means an inactive call. The source made the active and inactive calls. Rule as the data show it: active = growth inhibition above about 70%; inactive = the rest.

A short description of assay [1]: NCI Yeast Anticancer Drug Screen. Data for the rad50 strain (AID 155).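 Also: 0% = growth of vehicle-only cultures of the same strain.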 As to conditions: S. cerevisiae rad50 strain growth inhibition, hits give high values. The gist of the method:
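Genetically altered yeast (DNA repair pathway); compound treatment; growth inhibition vs vehicle ctrl.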

Assay [2] is described as follows: NCI Yeast Anticancer Drug Screen. Data for the mec2-1 strain (AID 157). As to conditions: S. cerevisiae mec2-1 strain, hits give high values. The gist of the method: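 Test agents were screened against the mec2-1 yeast strain, with defined DNA repair or cell cycle alteration. Growth was scored as inhibition against vehicle-only controls.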
Assay [3] is described as follows: NCI Yeast Anticancer Drug Screen. Data for the sgs1 mgt1 strain (AID 161).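 Also: 0% = growth of cultures given vehicle only.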 The note with it: S. cerevisiae sgs1 mgt1 strain, hits give high values. The gist of the method: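 Read-out: growth inhibition vs vehicle controls. Cells: mutant yeast strain deficient in DNA damage repair.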
The nature of assay [4]: NCI Yeast Anticancer Drug Screen. Data for the cln2 rad14 strain (AID 165).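 Also: 0% = growth equal to vehicle treated cultures.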 As to conditions: S. cerevisiae cln2 rad14 strain, hits give high values. The essentials: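 Growth of compound-exposed yeast (cln2 rad14 genotype) measured and expressed as inhibition relative to vehicle.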
The nature of assay [5]: NCI Yeast Anticancer Drug Screen. Data for the bub3 strain (AID 167). As to conditions: S. cerevisiae bub3 mutant strain, hits give high values. The essentials:
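Yeast carrying a defined mutation is treated with each compound, and growth is compared with that of vehicle-exposed cells to give inhibition.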

A short description of assay [6]: NCI Yeast Anticancer Drug Screen. Data for the mlh1 rad18 strain (AID 175). The note with it: S. cerevisiae mlh1 rad18 strain growth inhibition, hits give high values. The essentials: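 In this whole-cell yeast screen, a strain with altered DNA damage repair is challenged with compound, and its growth is measured against matched vehicle-treated controls.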
Setting [7] is: at 5.0 µM (retest, dose inferred, filed as 0.5).
[8] abbreviates: at 50.0 µM (retest, dose inferred, filed as 5.0).

For the compound `CCOP(=O)(OCC)/C(C#N)=C/c1ccccc1Cl`, the growth inhibition in assay [1] (setting [7]) was 17%; in assay [1] (setting [8]), 74% (active); in assay [1] (at 50.0 µM), 82.5% (active); in assay [2] (setting [7]), -7%; in assay [2] (setting [8]), 62%; in assay [2] (at 50.0 µM) it was 72.8% (active). The growth inhibition in assay [3] (setting [7]) was 2%; in assay [3] (setting [8]), 65%; in assay [3] (at 50.0 µM), 79.8% (active); in assay [4] (setting [7]), 10%; in assay [4] (setting [8]) it was 55%; in assay [4] (at 50.0 µM), 64.8%. Besides, the growth inhibition in assay [5] (setting [7]) was 0%; in assay [5] (setting [8]), 74% (active); in assay [5] (at 50.0 µM), 72.7% (active); in assay [6] (setting [7]) it was -2%; in assay [6] (setting [8]), 77% (active); in assay [6] (at 50.0 µM), 81.8% (active).
As for `Cc1cc([N+](=O)[O-])c(O)c([N+](=O)[O-])c1C`, the growth inhibition in assay [1] (setting [7]) was 2%; in assay [1] (setting [8]), 71% (active); in assay [1] (at 50.0 µM), 67.5%; in assay [2] (setting [7]), 12%; in assay [2] (setting [8]), 47%; in assay [2] (at 50.0 µM), 26.6%. In addition, the growth inhibition in assay [3] (setting [7]) was 3%; in assay [3] (setting [8]), 70% (active); in assay [3] (at 50.0 µM), 62.5%; in assay [4] (setting [7]), -42%; in assay [4] (setting [8]), 34%; in assay [4] (at 50.0 µM), 45.4%. The growth inhibition in assay [5] (setting [7]) was 11%; in assay [5] (setting [8]), 58%; in assay [5] (at 50.0 µM) it was 63.2%; in assay [6] (setting [7]), -7%; in assay [6] (setting [8]), 90% (active); in assay [6] (at 50.0 µM), 54.1%.
On to `CC(=O)[CH-]C(=O)c1ccccc1.CC(=O)[CH-]C(=O)c1ccccc1.C[C@]12CCC(=O)C=C1CC[C@@H]1C2CC[C@@]2(C)C1CC[C@]2(C)[O-].C[C@]12CCC(=O)C=C1CC[C@@H]1C2CC[C@@]2(C)C1CC[C@]2(C)[O-].Cl.[Ti+4]` (some centres not stated), for which the growth inhibition is 33% in assay [1] (setting [7]); 76% (active) in assay [1] (setting [8]); 86.8% (active) in assay [1] (at 50.0 µM); 26% in assay [2] (setting [7]); 87% (active) in assay [2] (setting [8]); 85% (active) in assay [2] (at 50.0 µM). Moreover, the growth inhibition in assay [3] (setting [7]) was 37%; in assay [3] (setting [8]) it was 93% (active); in assay [3] (at 50.0 µM) it was 84.8% (active); in assay [4] (setting [7]) it was 13%; in assay [4] (setting [8]) it was 72% (active); in assay [4] (at 50.0 µM), 86.1% (active). Moreover, the growth inhibition in assay [5] (setting [7]) is 39%; in assay [5] (setting [8]), 94% (active); in assay [5] (at 50.0 µM), 84.5% (active); in assay [6] (setting [7]), 37%; in assay [6] (setting [8]), 90% (active); in assay [6] (at 50.0 µM), 81.2% (active).
With `[Cl][Pt+2][Cl].[NH-]C1CCCC2CCC[N-]C12` (configuration not stated), the growth inhibition was 34% in assay [1] (setting [7]); 97% (active) in assay [1] (setting [8]); 20.6% in assay [1] (at 50.0 µM); 24% in assay [2] (setting [7]); 77% (active) in assay [2] (setting [8]); 60.4% in assay [2] (at 50.0 µM). Also, the growth inhibition in assay [3] (setting [7]) was 55%; in assay [3] (setting [8]) it was 98% (active); in assay [3] (at 50.0 µM), 57.8%; in assay [4] (setting [7]), 50%; in assay [4] (setting [8]) it was 86% (active); in assay [4] (at 50.0 µM) it was 34%. Also, the growth inhibition in assay [5] (setting [7]) is 52%; in assay [5] (setting [8]) it was 84% (active); in assay [5] (at 50.0 µM) it was 38.5%; in assay [6] (setting [7]), 18%; in assay [6] (setting [8]), 97% (active); in assay [6] (at 50.0 µM) it was 76.1% (active).
For `Fc1ccc(NP(=S)(Nc2ccc(F)cc2F)Nc2ccc(F)cc2F)c(F)c1`, the growth inhibition in assay [1] (setting [7]) was 33%; in assay [1] (setting [8]), 99% (active); in assay [1] (at 50.0 µM), 99.2% (active); in assay [2] (setting [7]), 42%; in assay [2] (setting [8]), 99% (active); in assay [2] (at 50.0 µM), 99.3% (active). Besides, the growth inhibition in assay [3] (setting [7]) is 39%; in assay [3] (setting [8]) it was 99% (active); in assay [3] (at 50.0 µM) it was 99% (active); in assay [4] (setting [7]), 56%; in assay [4] (setting [8]), 99% (active); in assay [4] (at 50.0 µM) it was 98.7% (active). The growth inhibition was 26% in assay [5] (setting [7]); 99% (active) in assay [5] (setting [8]); 98.8% (active) in assay [5] (at 50.0 µM); 30% in assay [6] (setting [7]); 98% (active) in assay [6] (setting [8]); 99.2% (active) in assay [6] (at 50.0 µM).
Turning to `CC1(C)N=C(N)N=C(N)N1CCCOc1ccc(NC(=O)c2ccc(S(=O)(=O)F)cc2)cc1`, the growth inhibition was -3% in assay [1] (setting [7]); 12% in assay [1] (setting [8]); 20.2% in assay [1] (at 50.0 µM); -6% in assay [2] (setting [7]); 30% in assay [2] (setting [8]); 49.5% in assay [2] (at 50.0 µM). The growth inhibition in assay [3] (setting [7]) is -2%; in assay [3] (setting [8]) it was 15%; in assay [3] (at 50.0 µM) it was 47.8%; in assay [4] (setting [7]), -3%; in assay [4] (setting [8]), 0%; in assay [4] (at 50.0 µM), -9%. Moreover, the growth inhibition in assay [5] (setting [7]) was -8%; in assay [5] (setting [8]) it was -4%; in assay [5] (at 50.0 µM), -8.15%; in assay [6] (setting [7]) it was -5%; in assay [6] (setting [8]), 7%; in assay [6] (at 50.0 µM) it was 21.4%.
On to `O=P(O/C(=C\c1ccccc1)c1ccccc1)(c1ccccc1)c1ccccc1`, for which the growth inhibition in assay [1] (setting [7]) was 18%; in assay [1] (setting [8]) it was 96% (active); in assay [1] (at 50.0 µM), 96.8% (active); in assay [2] (setting [7]), 17%; in assay [2] (setting [8]) it was 98% (active); in assay [2] (at 50.0 µM) it was 98.3% (active). The growth inhibition is 15% in assay [3] (setting [7]); 98% (active) in assay [3] (setting [8]); 98.2% (active) in assay [3] (at 50.0 µM); 8% in assay [4] (setting [7]); 97% (active) in assay [4] (setting [8]); 96.2% (active) in assay [4] (at 50.0 µM). Also, the growth inhibition in assay [5] (setting [7]) was 11%; in assay [5] (setting [8]), 97% (active); in assay [5] (at 50.0 µM), 97% (active); in assay [6] (setting [7]), 7%; in assay [6] (setting [8]), 97% (active); in assay [6] (at 50.0 µM), 93.7% (active).
On to `C=CO/C(C)=C(\[Se]c1ccccc1)C(C)=O`, for which the growth inhibition is 4% in assay [1] (setting [7]); 89% (active) in assay [1] (setting [8]); 93.4% (active) in assay [1] (at 50.0 µM); 3% in assay [2] (setting [7]); 91% (active) in assay [2] (setting [8]); 85.9% (active) in assay [2] (at 50.0 µM). Further, the growth inhibition in assay [3] (setting [7]) is 7%; in assay [3] (setting [8]), 89% (active); in assay [3] (at 50.0 µM) it was 91.8% (active); in assay [4] (setting [7]), -10%; in assay [4] (setting [8]), 38%; in assay [4] (at 50.0 µM), 57%. Further, the growth inhibition in assay [5] (setting [7]) is -8%; in assay [5] (setting [8]), 65%; in assay [5] (at 50.0 µM), 75% (active); in assay [6] (setting [7]), 6%; in assay [6] (setting [8]) it was 91% (active); in assay [6] (at 50.0 µM), 91% (active).
With `Cc1ccccc1C[As](C)(=O)O`, the growth inhibition was -157% in assay [1] (setting [7]); -140% in assay [1] (setting [8]); 9.95% in assay [1] (at 50.0 µM); -50% in assay [2] (setting [7]); -47% in assay [2] (setting [8]); 2.45% in assay [2] (at 50.0 µM). Moreover, the growth inhibition in assay [3] (setting [7]) is -64%; in assay [3] (setting [8]) it was -58%; in assay [3] (at 50.0 µM) it was 0.1%; in assay [4] (setting [7]), -62%; in assay [4] (setting [8]), -58%; in assay [4] (at 50.0 µM), 14.8%. Also, the growth inhibition in assay [5] (setting [7]) is -76%; in assay [5] (setting [8]), -76%; in assay [5] (at 50.0 µM), 0.25%; in assay [6] (setting [7]), -147%; in assay [6] (setting [8]), -104%; in assay [6] (at 50.0 µM), 0.35%.
